# Assay outcomes from PubChem BioAssay.
# Hits are enriched below; roughly 7.4% of the tested compounds scored in any of these assays.
# FLuc counter: firefly luciferase modulation, counter-screen for miR-21 project | purified FLuc, Km substrates, luminescence inhibition | 360,000 tested, 6.9% active | Potency, µM (doses to about 57.5 µM), most hits filed as inhibitors; also: nearly all actives have a fitted effect of over 55% in size
# Target sequence (P08659 whole entry, looked up): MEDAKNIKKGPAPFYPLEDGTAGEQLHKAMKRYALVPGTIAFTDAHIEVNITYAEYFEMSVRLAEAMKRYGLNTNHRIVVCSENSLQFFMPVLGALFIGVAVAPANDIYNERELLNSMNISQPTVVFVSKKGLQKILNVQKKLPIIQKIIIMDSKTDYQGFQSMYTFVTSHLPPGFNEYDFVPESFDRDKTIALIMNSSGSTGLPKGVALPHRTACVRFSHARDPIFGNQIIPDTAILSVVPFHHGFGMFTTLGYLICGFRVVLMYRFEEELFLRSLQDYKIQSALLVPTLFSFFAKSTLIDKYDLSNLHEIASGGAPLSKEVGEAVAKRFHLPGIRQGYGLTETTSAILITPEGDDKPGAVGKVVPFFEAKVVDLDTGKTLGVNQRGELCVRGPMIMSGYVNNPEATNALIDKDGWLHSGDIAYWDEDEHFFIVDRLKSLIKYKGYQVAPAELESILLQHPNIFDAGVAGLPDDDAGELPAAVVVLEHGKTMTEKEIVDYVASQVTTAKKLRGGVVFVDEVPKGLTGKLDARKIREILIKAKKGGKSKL
#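 Purified P. pyralis luciferase, 10 nM final, with Km-level 10 uM D-luciferin and 10 uM ATP in 50 mM Tris acetate pH 7.5, 10 mM Mg acetate, 0.01% Tween-20, 0.05% BSA; 6-point qHTS titration about 60 µM downward; luminescence read.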
# Rab9 promoter act: Rab9 promoter activation; Huh7 Rab9 promoter-luciferase reporter, luminescence, 24 h; Potency, µM (doses to about 9.22 µM), actives largely listed as activators; 320,000 tested, 2.8% active; also: nearly all actives have a fitted effect of over 60% in size
#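 Luciferase signal after 10 min detection reagent at ambient indicates Rab9 promoter upregulation; stably transfected Huh7 cells were treated 24 h with compound in DMSO at 37 °C, 5% CO2.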
# NPC1 promoter act: activates the NPC1 promoter | Huh7 NPC1 promoter luciferase reporter, 24 h | Potency, µM (top dose mostly 9.22 µM), actives largely listed as activators | 320,000 tested, 2.4% active; also: nearly all actives have a fitted effect of over 60% in size
#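 Stably transfected Huh7 (NPC1 promoter→luciferase), 1500 cells/well in Opti-MEM + 10% FBS, 2 h settle, then compound 24 h at 37 °C. Luminescence after 10 min with Amplite reagent.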
# ELG1 genotoxic: induces genotoxicity in HEK293T cells with luciferase-tagged ELG1 | Potency, µM (highest dose often 46 µM), hits mostly activators | AID 504466 | HEK293T ELG1-luciferase reporter, luminescence, 16 h | 330,000 tested, 1.3% active; also: nearly all actives have a fitted effect of over 60% in size
#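 HEK293T cells expressing luciferase-tagged ELG1 were exposed to compound or DMSO vehicle for 16 hr at 37 °C and 5% CO2. Luciferase activity was then measured with ONE-Glo after 30 min at room temperature.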
# SMN2 splice enh: enhancers of SMN2 splice variant expression. 210,000 tested, 2.8% active. HEK293 SMN2-luciferase splicing reporter, luminescence, 30-36 h. Potency, µM (doses to about 46.1 µM), most hits filed as activators. AID 1458; also: nearly all actives have a fitted effect of over 55% in size
#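 qHTS luciferase splicing reporter: luminescence rises when SMN2 exon 7 is included in transfected HEK293 cells. Compound exposure lasted 30-36 h at 37C, with 4.5 mM final sodium butyrate as control, followed by a ONE-Glo read.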
# Luc counter: counter-screen: inhibitors of Kinase-Glo firefly luciferase; Q27757; Kinase-Glo luciferase, ATP luminescence, 8 min; Potency, µM (highest dose often 38.3 µM), most hits filed as inhibitors; 200,000 tested, 0.28% active; AID 1379; also: nearly all actives have a fitted effect of over 60% in size
#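 Light output from Kinase-Glo luciferase with luciferin and 10 uM ATP in 50 mM imidazole pH 7.2, KCl, MgCl2, Tween 20, BSA; compound pin-delivered, 8-min ambient incubation, then luminescence read.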
# A number is an active result; - = inactive; ? = inconclusive; . = not tested or not shown; [ ] = another dose, or the depositor's remark. Calls follow the shape of the dose curve; as a rule, active = well fitted curve in the direction sought with a large enough effect; inconclusive = small, poorly fitted or top-dose-only effect, or another doubt; inactive = no such curve, though single readings can be large; an effect the other way counts as inactive or inconclusive.
SMILES,FLuc counter,Rab9 promoter act,NPC1 promoter act,ELG1 genotoxic,SMN2 splice enh,Luc counter
COCCNCc1nc2sc(C)c(-c3ccccc3)c2c(=O)[nH]1,-,-,-,-,.,.
CSc1ccccc1OCc1cc(C(=O)N2CCSCC2)no1,?,1.4µM,2.2µM,-,.,.
CN1C(=O)/C(=C/c2ccc(C(=O)Nc3ccc(O)cc3C(=O)O)cc2)SC1=S,21.3µM,-,-,-,.,.
COc1cccc(/C=C2/C(=O)NN(c3ccccc3)C2=O)c1,24µM,-,-,-,.,.
COc1cccc(NC(=O)COc2ccccc2)c1,?,-,?,?,.,.
O=C(N/N=C/c1ccco1)c1ccncc1,-,-,-,-,-,-
C(=N\Nc1ccccn1)/c1ccc2c(c1)OCCO2,1.7µM,0.56µM,1.3µM,2.1µM,2.5µM,-
Clc1cccc(-c2nnc(-c3ccccc3)o2)c1,1.51µM,0.891µM,1.41µM,1.16µM,12.6µM,-
COc1ccccc1C(=O)Nc1ccc2c(c1)CCCN2C(=O)c1ccccc1,9.5µM,-,-,-,.,.
Cc1ccnc(NC(=O)c2ccccc2NC(=O)c2ccc(Cl)cc2Cl)c1,12µM,-,-,?,.,.
CC(C)N(Cc1ccccc1)C(=O)CN1C(=O)CSc2ccc(S(=O)(=O)N3CCCC3)cc21,-,.,.,.,.,.
Cc1ccc(NC(=O)C2(c3cccs3)CCOCC2)cc1Cl,-,.,.,.,.,.
Cc1c(CC(=O)N2CCC(C(=O)O)CC2)c(=O)oc2cc3c(cc12)CCC1(CCCCC1)O3,12µM,-,-,-,.,.
CCC1CCCCN1CCCNC(=O)c1sc2nc(C)cc(C)c2c1-n1cccc1 (stereo not drawn),-,.,.,.,.,.
O=C(NCc1ccco1)c1cc(-c2ccc(F)cc2)on1,?,2.8µM,2.5µM,?,-,-
C=CCN1c2ccccc2[C@]23C[C@@H](C(=O)OC)N(S(=O)(=O)c4ccc5c(c4)OCCN5C)C2=NC(C(=O)OC)=C(C(=O)OC)[C@H]13,.,.,.,.,-[9.22 µM],-[7.66 µM]
COc1ccccc1/C=C/c1nc2ccccc2n1C(C)C,3.4µM,.,.,.,?,.
COc1ccc(C(=O)/C=C/c2cc(OC)c(O)c(OC)c2)c(F)c1,19µM,-,-,-,.,-
COc1ccccc1NC(=O)Cn1c(C)cc(C)c(C#N)c1=O,-,.,.,.,.,.
O=C(CN1C(=O)CCC1=O)Nc1nc(-c2ccc3ccccc3c2)cs1,17µM,?,-,-,-,-
O=C(Nc1cccc2nsnc12)c1ccc2c(c1)OCO2,16.9µM,?,?,-,-,-
O=C(CCc1ccccc1)Nc1ccccc1,-,-,-,-,.,-
CC1=C(C(=O)OCc2cc(C)on2)N2C(=O)[C@@H](NC(=O)OCc3cc(C)on3)[C@H]2SC1,-,-,-,-,.,.
CCCc1ccc(OC(=O)c2cccs2)cc1,6µM,-,-,-,-,-
CC(Oc1ccccc1)C(=O)OCC(=O)Nc1sccc1C(N)=O (stereo not drawn),-,-,-,-,.,.
SMILES,FLuc counter,Rab9 promoter act,NPC1 promoter act,ELG1 genotoxic,SMN2 splice enh,Luc counter
CCOc1ccc(C(=O)Nc2ccc(N3CCN(C)CC3)cc2)cc1Br,6.01µM,-,-,-,-,-
O=C(N/C(=C/c1cccnc1)C(=O)N1CCOCC1)c1ccccc1Br,-,-,-,-,-,-
O=C(NCCc1ccc(Cl)cc1)c1nnc(Cc2ccc(F)cc2)o1,-,.,.,.,-,.
COc1ccc(C(=O)Nc2ccc(N3CCCC3)cc2)cc1,7.57µM,?,-,?,-,-
COc1cccc(OCc2nc3ccccc3n2CCOc2cccc(C)c2)c1,-,.,.,.,-,.
COc1ccc(OCc2cc(C(=O)NC(C)Cc3ccccn3)no2)c(Cl)c1 (stereo not drawn),12µM,-,-,-,.,.
Cc1cc(S(=O)(=O)Nc2cc3c(cc2N2CCOCC2)n(C)c(=O)c(=O)n3C)ccc1F,-,.,.,.,.,.
CCCCN1C(=O)c2ccc(C(=O)NC3=NCCS3)cc2C1=O,-,-,-,-,.,-
Cn1cccc1C(=O)Nc1nc(-c2ccccn2)cs1,8.49µM,1.78µM,2µM,-,-,11.2µM
O=C(N/N=C/C(Cl)=C/c1ccccc1)c1ccncc1,17µM,-,-,-,-,-
Nc1ccc2nc(-c3cccc(-c4nc5ccc(N)cc5[nH]4)c3)[nH]c2c1,7.57µM,-[1.84 µM],-,-,.,.
Cc1cc(N(CC(=O)NC(C)C)S(C)(=O)=O)ccc1Br,-,-,-,-,-,-
C/C(=N\NC(=O)c1ccccc1O)c1ccc(NC(=O)c2ccccc2)cc1,21µM,?,?,-,.,.
Cc1ccc(CNC(=O)CSc2ncc(S(=O)(=O)c3ccc(Br)cc3)c(=O)[nH]2)cc1,6.75µM,.,.,.,-,.
Cc1ccc2[nH]c(=O)c(CN(C)C(=O)c3cccs3)cc2c1,-,-,-,-,-,-
COc1cccc(CNC(=O)c2ccc(C(=O)NCc3cccc(OC)c3)cc2)c1,-,-,-,?,.,.
CCc1ccc(OS(=O)(=O)c2cn(C)c(=O)n(C)c2=O)cc1,-,-,-,-,-,-
COc1ccc(-c2cc(C(=O)OCC(=O)NC(C)(C)C)c3ccccc3n2)cc1,12µM,-,-,-,-,-
C=CCNc1oc(/C=C/c2ccccc2)nc1C#N,4.8µM,2.2µM,2.5µM,?,11µM,-
CCN1CCN(C(=O)CCc2nnc3ccc(N4CCN(c5cccc(OC)c5)CC4)nn23)CC1,-,-,-,-,.,.
COc1ccc(-c2nc(SCC(=O)Nc3ccc4c(c3)OCCO4)c(-c3ccccc3)[nH]2)cc1,6.01µM,.,.,.,-,.
N#Cc1ccc(NC(=O)CCc2nc3ccccc3s2)cc1,-,-,-,-,-,-
CS(=O)(=O)c1ccc(/C=N\NC(N)=S)cc1,.,.,.,.,-[9.22 µM],-[7.66 µM]
COc1ccccc1CN1CCCC2(CCN(S(C)(=O)=O)CC2)C1,.,.,.,.,-,-
Cn1cc(Cl)c(C(=O)Nc2nc3ccccc3s2)n1,0.95µM,?,?,0.46µM,1.8µM,?
SMILES,FLuc counter,Rab9 promoter act,NPC1 promoter act,ELG1 genotoxic,SMN2 splice enh,Luc counter
Nc1nc2c(s1)COc1ccccc1-2,?,-,-,-,.,-
CCCSc1nsc(NC(=O)CC)n1,0.67µM,0.11µM,0.28µM,?,.,?
Clc1ccc2[nH]c3c(NCC4CCCO4)ncnc3c2c1 (stereo not drawn),?,-,-,-,.,.
CCOC(=O)C1(CCCc2ccccc2)CCN(S(=O)(=O)N(C)C)CC1,-,-,-,-,.,.
COCCCNC(=O)c1ccc(Cn2c(=O)c3cccn3c3cccnc32)cc1,-,.,.,.,.,.
CCOC(=O)N1CCN(S(=O)(=O)c2c[nH]c(C(=O)OC)c2)CC1,-,-,-,-,.,.
Nc1nc(-c2ccc(Cl)c(Cl)c2)c(-c2ccncc2)s1,.,.,.,.,-,-
CC1=C/C(=C(/c2cc(C)c(O)c(Br)c2)c2ccccc2S(=O)(=O)O)C=C(Br)C1=O,15µM,-[1.84 µM],-,-,.,.
Cn1c(C=O)c(C#Cc2ccccc2)c2ccccc21,-,-,-,-,.,.
FC(F)(F)c1nc2cc3nc4ccccc4[nH]c3cc2n1,24µM,?,?,-,.,.
